Inhibition data for 62 compounds are collected here from PubChem BioAssay AID778 (Sanford-Burnham Center for Chemical Genomics, 2007).

Molecules are shown by their SMILES. Among all 96,000 compounds or so, about 20,000 (21%) were called active.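 The calls were made as follows: active = CYP2C19 inhibition above a set limit at 5 µM in the primary screen (cut at about 50% in these data); inactive = the rest.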 These entries were drawn from the full list. Residues, ends and D or L forms follow the SMILES beside them. *: point of attachment. Bz = O=C(c1ccccc1)*

As usually defined, the inhibition is the relative decrease from the control value, in per cent.

Chain of Cytochrome P450 2C19 (Homo sapiens) (P33261 whole entry, looked up): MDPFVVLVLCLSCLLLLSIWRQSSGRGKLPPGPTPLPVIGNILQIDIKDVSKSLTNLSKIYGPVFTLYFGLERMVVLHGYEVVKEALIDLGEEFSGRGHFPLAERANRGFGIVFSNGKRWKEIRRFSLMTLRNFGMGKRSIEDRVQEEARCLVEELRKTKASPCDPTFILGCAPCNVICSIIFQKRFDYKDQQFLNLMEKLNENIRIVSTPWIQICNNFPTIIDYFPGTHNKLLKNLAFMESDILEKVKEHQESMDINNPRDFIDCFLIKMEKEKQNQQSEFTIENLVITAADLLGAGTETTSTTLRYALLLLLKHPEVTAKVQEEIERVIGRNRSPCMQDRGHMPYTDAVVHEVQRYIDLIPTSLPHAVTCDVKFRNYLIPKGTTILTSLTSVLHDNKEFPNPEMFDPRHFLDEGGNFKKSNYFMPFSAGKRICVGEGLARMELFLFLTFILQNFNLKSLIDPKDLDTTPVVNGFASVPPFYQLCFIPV

The assay concerns the target Cytochrome P450 2C19 (Homo sapiens) (UniProt P33261). The experiment in a line: blockers of cytochrome P450 2C19 activity – biochemical, luminescence, ADME assay, primary screen (AID 778).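 Also: plate controls were negative control wells for no effect and 2.5 mM tranylcypromine positive control for full effect.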 The note with it: CYP2C19 Supersomes, luciferin-H EGE luminescence, 30 min; at 5 µM; stronger effect = higher value.
`c1ccc(CCN2CN=C(Nc3nc4ccccc4o3)NC2)cc1`: the inhibition is 29.5% (inactive).

Turning to `O=C(CCCn1c(=O)oc2ccccc21)Nc1cccnc1`, the inhibition was 24.5% (inactive).

For `CCCC(=O)Nc1nc2ccc(NC(=O)c3cccnc3)cc2s1`, the inhibition was 16.4% (inactive).

Turning to `Cn1cccc1C(=O)Nc1nccs1`, the inhibition was 8.5% (inactive).

Turning to `Cn1c2c(c(=O)n(C)c1=O)CN(Cc1ccco1)CN2`, the inhibition is 0.4% (inactive).

`Cc1c2cn[nH]c(=O)c2c(C)n1Cc1ccc(F)cc1`: the inhibition is 48.3% (inactive).

As to `COc1ccc(CCNC(=O)CSc2nnc(CNC(=O)c3cccs3)o2)cc1OC`, the inhibition is 2.4% (inactive).

For the compound `O=C(CSc1nnc(-c2ccccn2)n1-c1ccccc1)Nc1ccc2c(c1)OCO2`, the inhibition is 5% (inactive).

For the compound `N=c1c2c3c(sc2ncn1CCCN1CCOCC1)CCCCC3`, the inhibition is 7.8% (inactive).

With `Cc1ccc(CCNC(=O)C2CCN(S(=O)(=O)N3CCCC3)CC2)cc1`, the inhibition was 12.2% (inactive).

With `O=C(Nc1ccc2c(c1)OCCO2)C(c1ccc(F)cc1)N1CCCCC1` (configuration not stated), the inhibition is 56.5% (active).

With `CC(=O)Nc1cccc(/C(C)=N/NC(=O)c2ccccc2Cl)c1`, the inhibition was 10.9% (inactive).

For the compound `COc1ccc(OC)c(NC(=O)CN2CCN(C(=O)c3ccco3)CC2)c1`, the inhibition was 8.8% (inactive).

In the case of `Cc1ccc(S(=O)(=O)N(CC(=O)NCCSC2CCCCC2)c2ccccc2F)cc1`, the inhibition is -4.4% (inactive).

For `O=C1CC(c2ccccc2)CC(O)=C1C=NCCN1CCOCC1` (configuration not stated), the inhibition was 0.2% (inactive).

Regarding `Cn1c(=O)c2c(nc(OCc3cccnc3)n2Cc2ccccc2)n(C)c1=O`, the inhibition was 16.8% (inactive).

As to `Cc1cc(C)cc(NC(=O)N2CCC(NC(=O)c3ccc(F)cc3)CC2)c1`, the inhibition is -9.5% (inactive).

As to `Cc1ccc(NC(=O)C2CCCN(S(=O)(=O)c3c(C)noc3C)C2)c(C)c1` (configuration not stated), the inhibition is 11.2% (inactive).

Take `CCC(=O)Nc1ccc(C(=O)CSc2nnc(CNc3ccc(Cl)cc3)o2)cc1OC`: the inhibition was 11% (inactive).

Take `N#Cc1ccc(Oc2cc(C(F)(F)F)nc(-c3ccccn3)n2)cc1`: the inhibition was 6.7% (inactive).

With `COC(=O)C1=C(C)N(C)C(C)=C(C(=O)OC)C1c1cccc(Br)c1`, the inhibition was 79.2% (active).

For the compound `Cn1c(N)c(C(=O)COC(=O)C23CC4CC(CC(C4)C2)C3)c(=O)n(C)c1=O`, the inhibition was 13.1% (inactive).

As for `Cc1cc(N2CCCC2)n2nc(C)c(-c3ccccc3)c2n1`, the inhibition is -17.7% (inactive).

Consider `c1ccc(-n2nnnc2N2CCOCC2)cc1`, for which the inhibition was 33.5% (inactive).

Consider `COC(=O)CSC1=C(C#N)C(c2ccccc2OC)C(C(=O)OC)C(=O)N1` (configuration not stated), for which the inhibition is 55.4% (active).

`O=S(=O)(c1cccc(S(=O)(=O)N2CCC(n3nnc4ccccc43)CC2)c1)N1CCCCC1`: the inhibition is 94.7% (active).

As for `CC(C)(C)Oc1ncc(Br)c(OC(C)(C)C)n1`, the inhibition was -12.1% (inactive).

In the case of `O=C(NC(Cc1ccccc1)C(=O)N1CCCC1C(=O)O)c1ccccc1` (stereo not drawn) (Bz-Phe-Pro-OH; configuration not given here), the inhibition is -4.1% (inactive).

Take `COC(=O)COc1ccc(S(=O)(=O)Nc2ccc(NC(C)=O)cc2)cc1`: the inhibition was 69.1% (active).

As to `CC1CCC(NS(=O)(=O)c2ccc3c(c2)n(C)c(=O)c(=O)n3C)CC1` (configuration not stated), the inhibition is 8.2% (inactive).

As to `CCCn1c(C)cc(C(=O)COC(=O)c2c(C)nn(-c3ccccc3)c2C)c1C`, the inhibition was 88.6% (active).

On to `Cc1cc(C)n(-c2cc(Oc3ccccc3)ncn2)n1`, for which the inhibition was 15.9% (inactive).

As to `CCN(CC)Cc1csc2ccc(Br)cc12`, the inhibition is 5.2% (inactive).

For `CCOC(=O)N1CCN(C(=O)c2ccc(CN(c3ccc(C)c(C)c3)S(C)(=O)=O)cc2)CC1`, the inhibition is 57.3% (active).

Regarding `CN(C)Cc1c(C#N)c2ccccc2n1C`, the inhibition was -0.3% (inactive).

For `Cc1cc(=O)[nH]c(SCc2cccc(F)c2)n1`, the inhibition is 7% (inactive).

Turning to `CN(C)c1cc(N)c2ccccc2n1` (tested in a mixture with another compound), the inhibition is -9.5% (inactive).

Take `O=C(CN1CCOCC1)Nc1cc(Cl)ccc1Cl`: the inhibition was 48.8% (inactive).

Take `COc1ccc(C)cc1NC(=O)CSc1nc(SC)ns1`: the inhibition was 35.5% (inactive).

Regarding `CSC1=NCCN1C(=O)c1ccc(S(=O)(=O)N2CCOCC2)cc1`, the inhibition was 13.3% (inactive).

Turning to `CCC(c1nnnn1C1CCCC1)N1CCN(C(=O)c2ccco2)CC1` (configuration not stated), the inhibition is 61.3% (active).

As for `CCOC(=O)c1cnc(SCc2nc(N)nc(Nc3ccc(OC)cc3)n2)nc1N`, the inhibition is 21.6% (inactive).

For the compound `CC1Oc2ccccc2N(Cc2cccnc2)C1=O` (configuration not stated), the inhibition is 26.8% (inactive).

Consider `CCCc1cc(=O)[nH]c(SCc2ccc(C#N)cc2)n1`, for which the inhibition was 65.1% (active).

As to `O=C(NCC(F)(F)F)Nc1nnc(C(F)(F)F)s1`, the inhibition was -26% (inactive).

Consider `Clc1ccc(Nc2nc(-c3cccs3)cs2)nc1`, for which the inhibition was 0.8% (inactive).

In the case of `COc1ccc(-c2[nH]nc(-c3ccccc3)c2-c2nc3ccccc3[nH]2)cc1`, the inhibition is 11.3% (inactive).

With `O=C(O)c1ccccc1NC(=S)NC(NC(=O)c1ccccc1[N+](=O)[O-])C(Cl)(Cl)Cl` (configuration not stated), the inhibition was 2% (inactive).

Consider `CSCC[C@H](NC(=O)NCCc1ccc(F)cc1)C(=O)O`, for which the inhibition is 72.3% (active).

Regarding `COc1ccc2c(c1OC)C(=O)N(c1ncn[nH]1)C2`, the inhibition was -17.6% (inactive).

As for `Cc1cccc(Nc2ccccc2C(=O)NCc2ccco2)c1C`, the inhibition was 22.7% (inactive).

Take `O=C(Nc1ccc(Br)cc1)C1CCC(=O)N1Cc1ccccc1Cl` (configuration not stated): the inhibition is 96.4% (active).

For `COc1cccc(C(=O)Nc2ccc(N3CCCC3)cc2)c1`, the inhibition was 48.4% (inactive).

With `CCOC(=O)N1CCC(Nc2c(NCCCN3CCN(CC)CC3)c(=O)c2=O)CC1`, the inhibition is 4% (inactive).

In the case of `C=C1c2cc(CC)ccc2NC(=O)N1c1ccc(C)cc1`, the inhibition was 32.6% (inactive).

Turning to `COCCNC(=S)c1ccc(OC)cc1`, the inhibition was 18% (inactive).

As for `CCOC(=O)c1sc(C)c2c1NC(C)(c1cccc3ccccc13)NC2=O` (configuration not stated), the inhibition is 82% (active).

For `COc1ccc(C(CC(=O)O)NC(=O)Cc2ccccc2)cc1` (configuration not stated), the inhibition is -9.7% (inactive).

As to `Cc1nc(CNS(=O)(=O)c2cccnc2)cs1`, the inhibition is 19.3% (inactive).

With `COC(=O)c1ccc(CSc2nc3ccccc3c(=O)n2-c2cccc(OC)c2)o1`, the inhibition was 98.4% (active).

With `N#Cc1cc([N+](=O)[O-])ccc1Oc1cccc(/C=N/NC(=O)c2ccc(Cl)cc2)c1`, the inhibition is 41.8% (inactive).

On to `CCc1c(C)c2c(C)[nH]nc2oc1=O`, for which the inhibition is 34% (inactive).
